# Assay results taken from PubChem BioAssay (EPA / NIEHS).
# The source made the active and inactive calls. Rule for the calls: active = hit-call score of the fitted dose curve at least 0.9, where 1 is the maximum; inactive = score below 0.9.
# Read-out: CYP2C8 (gene 1558)
# Assay: LTEA_HepaRG_CYP2C8: Life Technologies and Expression Analysis (LTEA) Assay for CYP2C8 using HepaRG (AID 2283483)
# Settings: mRNA level, 48 h; actives raise or lower the signal
# Procedure: LTEA_HepaRG is a cell based, multiplexed-readout assay that uses HepaRG, a human liver cell line, with measurements taken at 48 hours after chemical dosing on a 96-well plate.LTEA_HepaRG_CYP2C8 is one of 102 assay component(s) measured in the LTEA HepaRG cell culture assay. It is a marker of NR mediated metabolism.Data from the assay component LTEA_HepaRG_CYP2C8 was analyzed into 1 endpoint. This assay endpoint, LTEA_HepaRG_CYP2C8, was analyzed with bidirectional fitting relative to DMSO as the negative control and baseline of activity. Using a type of inducible reporter, measures of mRNA induction for gain or loss-of-signal activity can be used to understand regulation of transcription factor activity. To generalize the intended target to other relatable targets, this assay endpoint is annotated to the cyp intended target family, where the subfamily is xenobiotic metabolism.
# A total of 1060 chemcials from the ToxCast library were tested in eight-point concentration-response experiments. Cell culture and cytotoxicity assays were conducted at Thermo Fisher Scientific's Custom Services facility (Madison, WI). A single lot of human HepaRG cells (Thermo Fisher Scientific, Frederick, MD) was used for the cell culture experiments. 96-well format collagen type I coated plates of human HepaRG cells were prepared using established methods. Briefly, cryopreserved HepaRG cells were thawed, plated at a density of approximately 100,000 cells/well in HepaRG Thaw, Plate, and General Purpose media (HPRG770, Thermo Fisher Scientific), and incubated for 48 hours. 0.5% DMSO was selected as vehicle control to balance the requisite need of DMSO in HepaRG cultures to maintain differentiation (for example, baseline metabolism, proportions of hepatocytes vs. cholangiocytes), while enabling further hepatic receptor pathway activation (for example, PXR and CAR) in response to chemical exposure. 48 hours after plating, the culture medium was replaced with HepaRG Serum-Free Incudtion Media. Cells were exposed to each test chemical in duplicate and maintained in CO2 incubators for another 48 hours. Chemical plates were thawed to room temperature and 200x concentrations of treatment groups were prepared. 8-point conentration-reponse curves were made with the highest exposure at 100 uM, followed by half-log dilutions, all in 0.5% DMSO. Each test plate contained variouse controls, induction positive controls (1mM phenobarbital), cytotoxicity positive controls ([…] aflatoxin B1), vehicle controls (0.5% DMSO), and total lysis controls (0.5% DMSO). Cell morphology images were taken using an Essen IncuCyte FLR automated microscope, with six 96-well plates imaged in about 24 minutes. Images were captured and exported and JPEG files. Spent culture media was transfered to black-well plates for the LDH assay, and remaining media was sorted at -80 C for later use. Cells were treated with RLT buffer and frozen until shipped for gene expression analysis. Total RNA was isolated from the cell suspension in 75 uL of Buffer RLT (Qiagen, Germantown, MD 20874) by Quintiles/Expression Analysis (Durham, NC) using a custom isolation procedure. Total RNA from each plate well was transferred to a preamplification plate. Fluidigm's 96.96 Dynamic ArrayTM (Fluidigm, Amsterdam, the Netherlands) technology was used for gene expression analyses by quantitative reverse transcription polymerase chain reaction (qRT-PCR, performed by Quintiles/Expression Analysis, Durham, NC)89. Standard TaqManTM Assays (Applied Biosystems/ThermoFisher Scientific, Foster City, CA) were used to assess the expression of 93 genes selected based on their selectivity and sensitivity to important hepatic receptors known to be modulated by environmental chemicals; importance in human hepatocyte functionality; and hepatotoxicity. […]
Compound,outcome,AC50
c1ccc(C2CO2)cc1 (stereo not given),inactive,–
O=C(Nc1ccccc1)c1ccccc1I,inactive,–
c1ccc2c(c1)-c1cccc3cccc-2c13,inactive,–
Clc1ccccc1Cl,inactive,–
C=CCc1ccc2c(c1)OCO2,inactive,–
Clc1ccc(C(c2ccc(Cl)cc2)C(Cl)(Cl)Cl)cc1,–,12.5 µM (active)
O=C1CCCO1,inactive,–
Clc1ccc(C(c2ccc(Cl)cc2)C(Cl)Cl)cc1,–,12.7 µM (active)
CCC[CH2][Sn]([Cl])([CH2]CCC)[CH2]CCC,–,2.42 µM (active)
CCCCOC(=O)c1ccccc1C(=O)OCc1ccccc1,inactive,–
O=P(OCCCl)(OCCCl)OCCCl,inactive,–
Brc1ccc(Oc2ccccc2)cc1,inactive,–
CC(C)(C)C(O)(CCc1ccc(Cl)cc1)Cn1cncn1 (stereo not given),–,11.4 µM (active)
O=Cc1ccco1,inactive,–
[O-][Cl+]O,inactive,–
Nc1ccc(Cl)cc1N,–,25.1 µM (active)
C[N+](C)(C)CC1CO1 (stereo not given),inactive,–
N#CC(Br)Br,inactive,–
CNC(=O)Oc1cccc2c1OC(C)(C)C2,inactive,–
O=C(Oc1ccc(Br)cc1)N1CCN2CCC1CC2,inactive,–

Compound,outcome,AC50
CCCCCOC(=O)c1ccccc1C(=O)OCCCCC,inactive,–
CCN(CC)N=O,inactive,–
CCCCCCCCOC(=O)c1ccc(C(=O)OCCCCCCCC)c(C(=O)OCCCCCCCC)c1,inactive,–
COP(=S)(OC)SCN1C(=O)c2ccccc2C1=O,inactive,–
Nc1ccc([N+](=O)[O-])cc1,inactive,–
CC(C)(OOC(C)(C)c1ccccc1)c1ccccc1,–,25.4 µM (active)
CC(C)(C)OOC(C)(C)CCC(C)(C)OOC(C)(C)C,inactive,–
Cc1ccc(N)cc1,inactive,–
Cc1ccc([N+](=O)[O-])cc1,inactive,–
Cc1cc(N=Nc2ccccc2C)ccc1N,–,5.98 µM (active)
OCCCBr,inactive,–
CC(C)N(Cc1ccccc1)C(=O)C(C)(C)C,–,10.4 µM (active)
OCCCl,inactive,–
Nc1ccc(N=Nc2ccccc2)cc1,–,17.3 µM (active)
c1ccc(NNc2ccccc2)cc1,inactive,–
[Cl-].[Cl-].[Hg+2],inactive,–
C1=Cc2cccc3cccc1c23,inactive,–
Cc1ccc(N=C=O)cc1N=C=O,inactive,–
Oc1ccccc1Cl,inactive,–
CC(C)COC(=O)c1ccccc1C(=O)OCC(C)C,inactive,–
